Compounds without any hit were thinned out: in the full panel of roughly 79,000, 15% have a hit. Values without a mark were called inactive. Activity calls are given as the source filed them. Cut-off read from the data, not from the text of the source: active = growth inhibition above about 70%; inactive = the rest.
Assay: NCI Yeast Anticancer Drug Screen. Data for the mec2-1 strain (AID 157)
Details: S. cerevisiae mec2-1 strain, at 5.0 µM (retest, dose inferred, filed as 0.5), hits give high values
How it was run: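 Readout is yeast growth inhibition, normalised to vehicle-treated controls, in the mec2-1 strain exposed to compound.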

SMILES | growth inhibition
CCSC1(SCC)C(=O)OC2=C(CCCC2)C1N1CCOCC1 (stereo not given) | 2%
NC(=O)C(CCc1cccc2ccccc12)c1ccccc1 (stereo not given) | -10%
NC(CCCCCC(N)C(=O)O)C(=O)O (stereo not given) | -50%
CN(C)CC(CN(C)C)C(=O)C1CCCCC1 | 2%
O=C1/C(=C/c2ccc([N+](=O)[O-])cc2)Sc2scc(-c3cccc([N+](=O)[O-])c3)[n+]21 | 69%
CC(C)(C)c1cc(C(P(=O)(c2ccccc2)c2ccccc2)P(=O)(c2ccccc2)c2ccccc2)cc(C(C)(C)C)c1O | -5%
COC(=O)c1cc(=O)n(-c2ccccc2C(F)(F)F)c(SC)n1 | 14%
CSC(SC)=C1C(=O)NC(Cc2ccccc2)C1=O (stereo not given) | 1%
c1ccc(C(c2ccccc2)c2ccc3ccccc3n2)cc1 | -2%
CN(C)c1nc(N(C)C)nc([N+](C)(C)C)n1 | -3%
CCCNC(=S)N/N=C(/C)c1nccc2ccccc12 | 4%
OC(CN1CCc2ccccc2C1)c1ccc2ccccc2c1 (stereo not given) | 18%
Nc1nc(N)c2nc(CNc3ccc(C(=O)NC(CCC(=O)O)C(=O)O)cc3)ccc2n1 (stereo not given) | -25%
O=c1c2ccccc2c2ccccc2n1O | 95% (active)
CC(=O)N1c2ccccc2Sc2ccc3ccc(C(=O)CCl)cc3c21 | 83% (active)
CC(NNC(=S)N1CC2CCC(CC2)C1)c1nccc2ccccc12 (stereo not given) | 98% (active)
O=C1O/C(=C(\Cc2ccccc2)c2ccccc2)N(c2ccccc2)C1=O | -6%
S=c1sc2ccccc2n1C=Nc1ccccc1 | -5%
CSc1nc(NC2OC(CO)C(O)C(O)C2O)c(Cl)c(=O)[nH]1 (stereo not given) | 0%
C=CCN1/C(=C\C=C\c2ccc3cc(C)ccc3[n+]2CC=C)C=Cc2cc(C)ccc21 | 63%

SMILES | growth inhibition
S=c1[nH]nc(SCc2ccc(Cl)c(Cl)c2)c2[nH]cnc12 | -11%
Nc1ccc(C(=O)/C=C/c2ccccn2)cc1 | -6%
CCOC(=O)C(C(=O)O)(C(c1ccccc1)c1ccccc1)C(c1ccccc1)c1ccccc1 | 100% (active)
CSC(=S)n1nc(-c2ccccc2)c(N=Nc2ccc(Br)cc2)c1-c1ccccc1 | 9%
COc1ccc([N+](=O)[O-])cc1Nc1c2ccccc2nc2ccccc12 | 17%
C=CCN1/C(=C/C=C\c2sc3ccccc3[n+]2CC=C)Sc2ccccc21 | 80% (active)
COc1ccc(/C=C/C(C(=O)O)C(=O)O)cc1 | -20%
CN(C)C(=O)c1cc(Br)cc(-c2ccccc2)c1O | 0%
Cc1cc(N=[N+]=[N-])c2cc(C3CCCCC3)ccc2n1 | 8%
[Cu+2].[O-]/N=C/c1cccc(O)c1[O-].[O-]/N=C/c1cccc(O)c1[O-] | -14%
c1ccc(Cn2nnc(-c3ccccc3)c2-c2ccccc2)cc1 | -12%
CCOc1ccc2nc(Cl)sc2c1 | -7%
CCOC(=O)c1sc2c(c1O)c(=O)n(-c1ccccc1)c(=S)n2-c1ccccc1 | 90% (active)
O=C(O)c1c[nH]c2cc(Cl)ccc2c1=O | 1%
Cc1cc2c(cc1O)CC[C@@H]1[C@@H]2CC[C@]2(C)[C@@H](O)CC[C@@H]12 | -25%
NC(=O)NOCC1NC(=O)NC1=O (stereo not given) | -10%
CCOC(=O)c1cnc2cc3cccccc3n2c1=O | -1%
CC(CO)CCC(=O)C(C)C1C(=O)CC2CC3CC(O)CCC3(C)CC21C (stereo not given) | -2%
N#CSC#Cc1ccc(C#CSC#N)cc1 | 100% (active)
CCS/C(SC)=C(/c1ccccc1)[P+](c1ccccc1)(c1ccccc1)c1ccccc1 | 99% (active)

Same assay, conditions: S. cerevisiae mec2-1 strain, at 50.0 µM (retest, dose inferred, filed as 5.0), hits give high values

SMILES | growth inhibition
CCSC1(SCC)C(=O)OC2=C(CCCC2)C1N1CCOCC1 (stereo not given) | 12%
NC(=O)C(CCc1cccc2ccccc12)c1ccccc1 (stereo not given) | -6%
NC(CCCCCC(N)C(=O)O)C(=O)O (stereo not given) | -54%
CN(C)CC(CN(C)C)C(=O)C1CCCCC1 | 96% (active)
O=C1/C(=C/c2ccc([N+](=O)[O-])cc2)Sc2scc(-c3cccc([N+](=O)[O-])c3)[n+]21 | 98% (active)
CC(C)(C)c1cc(C(P(=O)(c2ccccc2)c2ccccc2)P(=O)(c2ccccc2)c2ccccc2)cc(C(C)(C)C)c1O | 92% (active)
COC(=O)c1cc(=O)n(-c2ccccc2C(F)(F)F)c(SC)n1 | 92% (active)
CSC(SC)=C1C(=O)NC(Cc2ccccc2)C1=O (stereo not given) | 35%
c1ccc(C(c2ccccc2)c2ccc3ccccc3n2)cc1 | 71% (active)
CN(C)c1nc(N(C)C)nc([N+](C)(C)C)n1 | 1%
CCCNC(=S)N/N=C(/C)c1nccc2ccccc12 | 98% (active)
OC(CN1CCc2ccccc2C1)c1ccc2ccccc2c1 (stereo not given) | 58%
Nc1nc(N)c2nc(CNc3ccc(C(=O)NC(CCC(=O)O)C(=O)O)cc3)ccc2n1 (stereo not given) | 11%
O=c1c2ccccc2c2ccccc2n1O | 95% (active)
CC(=O)N1c2ccccc2Sc2ccc3ccc(C(=O)CCl)cc3c21 | 98% (active)
CC(NNC(=S)N1CC2CCC(CC2)C1)c1nccc2ccccc12 (stereo not given) | 96% (active)
O=C1O/C(=C(\Cc2ccccc2)c2ccccc2)N(c2ccccc2)C1=O | 23%
S=c1sc2ccccc2n1C=Nc1ccccc1 | 97% (active)
CSc1nc(NC2OC(CO)C(O)C(O)C2O)c(Cl)c(=O)[nH]1 (stereo not given) | -1%
C=CCN1/C(=C\C=C\c2ccc3cc(C)ccc3[n+]2CC=C)C=Cc2cc(C)ccc21 | 99% (active)

SMILES | growth inhibition
S=c1[nH]nc(SCc2ccc(Cl)c(Cl)c2)c2[nH]cnc12 | -2%
Nc1ccc(C(=O)/C=C/c2ccccn2)cc1 | 64%
CCOC(=O)C(C(=O)O)(C(c1ccccc1)c1ccccc1)C(c1ccccc1)c1ccccc1 | 100% (active)
CSC(=S)n1nc(-c2ccccc2)c(N=Nc2ccc(Br)cc2)c1-c1ccccc1 | 25%
COc1ccc([N+](=O)[O-])cc1Nc1c2ccccc2nc2ccccc12 | 70% (active)
C=CCN1/C(=C/C=C\c2sc3ccccc3[n+]2CC=C)Sc2ccccc21 | 99% (active)
COc1ccc(/C=C/C(C(=O)O)C(=O)O)cc1 | 84% (active)
CN(C)C(=O)c1cc(Br)cc(-c2ccccc2)c1O | 84% (active)
Cc1cc(N=[N+]=[N-])c2cc(C3CCCCC3)ccc2n1 | 98% (active)
[Cu+2].[O-]/N=C/c1cccc(O)c1[O-].[O-]/N=C/c1cccc(O)c1[O-] | 99% (active)
c1ccc(Cn2nnc(-c3ccccc3)c2-c2ccccc2)cc1 | 97% (active)
CCOc1ccc2nc(Cl)sc2c1 | 91% (active)
CCOC(=O)c1sc2c(c1O)c(=O)n(-c1ccccc1)c(=S)n2-c1ccccc1 | 98% (active)
O=C(O)c1c[nH]c2cc(Cl)ccc2c1=O | 5%
Cc1cc2c(cc1O)CC[C@@H]1[C@@H]2CC[C@]2(C)[C@@H](O)CC[C@@H]12 | -16%
NC(=O)NOCC1NC(=O)NC1=O (stereo not given) | -13%
CCOC(=O)c1cnc2cc3cccccc3n2c1=O | 41%
CC(CO)CCC(=O)C(C)C1C(=O)CC2CC3CC(O)CCC3(C)CC21C (stereo not given) | 66%
N#CSC#Cc1ccc(C#CSC#N)cc1 | 96% (active)
CCS/C(SC)=C(/c1ccccc1)[P+](c1ccccc1)(c1ccccc1)c1ccccc1 | 100% (active)

Source: PubChem BioAssay (NCI)
